Screening data deposited in PubChem by National Center for Advancing Translational Sciences (NCATS).
A selection: hits, their analogues and other compounds. The true share with any hit is near 4.6%.
TRHR PAM = TRH receptor (human) allosteric enhancement; P34981; TRHR cells, fluo-8 calcium fluorescence, EC20 TRH enhancement; enhancement, % at 2 µM; 0.66% of 360,000 active; in the data active = enhancement above about 30%; also: 0% is about no effect
Target sequence (P34981 whole entry, looked up): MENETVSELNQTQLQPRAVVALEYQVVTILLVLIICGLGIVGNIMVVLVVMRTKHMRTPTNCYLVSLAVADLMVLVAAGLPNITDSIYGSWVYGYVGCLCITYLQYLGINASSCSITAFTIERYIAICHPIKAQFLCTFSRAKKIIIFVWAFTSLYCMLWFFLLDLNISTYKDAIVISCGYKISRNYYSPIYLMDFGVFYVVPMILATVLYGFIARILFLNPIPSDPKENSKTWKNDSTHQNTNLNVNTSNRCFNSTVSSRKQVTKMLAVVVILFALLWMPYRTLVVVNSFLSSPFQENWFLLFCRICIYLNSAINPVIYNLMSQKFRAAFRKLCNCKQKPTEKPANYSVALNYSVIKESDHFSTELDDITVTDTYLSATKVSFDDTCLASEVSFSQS
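TRHR-expressing cells loaded with fluo-8 calcium dye were read kinetically (ex 480/em 530) during compound addition, then stimulated with an EC20 of TRH (10 nM final). Enhancement of the Gq-mediated intracellular calcium response was scored.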
D1 antag = antagonists of human D1 dopamine receptor; activity change, negative = inhibition, % at 10 µM; HEK293 TREx D1 cells, calcium flux, dopamine EC80; stronger effect = lower value; P21728; 3.2% of 360,000 active; in the data active = activity change below about -30%; also: % is scaled to controls: 0 for no effect and ±100 for the full control effect
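Kinetic fluorescence of a calcium dye serves as the read-out. D1-expressing Hek293 Trex cells, induced overnight at 30 C, are exposed to compound for 180 s before an EC80 dopamine addition, then read 180 s further.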
D1 agonist = activates the human D1 dopamine receptor; P21728; HEK293 T-REx D1 cells, calcium flux, agonist mode; activation, % at 2 µM; 1% of 360,000 active; also: 0% is about no effect
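Agonism was scored from calcium flux recorded over 180 s (1 read/s) after pintool compound addition, following a 10-cycle baseline. Cells were inducible force-coupled HEK293 TREx D1, plated overnight at 30 C and loaded with no-wash calcium dye.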
TRHR agonist = activates the human TRH receptor; activation, % at 2 µM; TRHR cells, calcium flux fluo-8, FDSS agonist mode; 0.18% of 360,000 active; AID 493084; also: 0% is about no effect
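TRHR-expressing cells, plated overnight in medium with 10% serum, were loaded with fluo-8 calcium dye at room temperature. After a 10 s baseline, library compound was pin-added and calcium release was recorded kinetically (ex 480/em 530) as agonist response.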
D1 potentiator = human D1 dopamine receptor positive modulation; P21728; HEK293 TREx D1 cells, calcium flux, dopamine EC20 potentiation; potentiation, % at 10 µM; 0.036% of 360,000 active; in the data active = potentiation above about 30%; also: 0% is about no effect
* marks the source's active call; other numbers are inactive results; . = no result given. Rule as the data show it, unless noted: active = activation above about 30%; inactive = the rest.

SMILES	TRHR PAM	D1 antag	D1 agonist	TRHR agonist	D1 potentiator
O=C(NNC(=S)NC(=O)C12CC3CC(CC(C3)C1)C2)c1ccncc1	6	0	136*	36*	-5
CCOC(=O)c1cc(-c2ccccc2)n(CC(=O)O)c1C	5	-9	2	-1	1
O=C(CNCCc1ccccc1)Nc1ccc(C(=O)N2CCCCC2)cc1	0	21	9	1	-9
Cc1ccc(NC(=S)Nc2ccc(OC(F)F)c(Cl)c2)cc1Cl	-4	-22	23	0	-12
O=C(Cc1ccc(Cl)cc1Cl)NCc1cccnc1	-4	-41*	0	0	-3
Cc1ccc(NC(=O)CN(C)Cc2cccs2)cc1Cl	33*	6	-3	0	-2
O=C(NC1CCN(C(=O)Nc2ccc(F)cc2)CC1)c1cccc(F)c1	6	12	1	0	-6
CCOc1ccc(-c2nonc2NC(=O)c2oc3cc(Br)ccc3c2C)cc1	4	6	6	-3	-1
COc1ccccc1C(=O)NC1(C(F)(F)F)C(=O)Nc2c1c(=O)[nH]c(=O)n2CCc1ccccc1 (stereo not given)	-7	-7	1	-1	-7
COc1ccc(OC)c(-c2cc(C(=O)Nc3ccc(C)c(C)c3)no2)c1	-8	-8	5	1	-2
Cc1ccc(-n2nc3c(c2NC(=O)c2ccc4c(c2)OCO4)CS(=O)C3)c(C)c1 (stereo not given)	-14	-52*	1	0	2
c1ccc(-c2nc(NCCCN3CCOCC3)c3ccccc3n2)cc1	-2	8	4	0	-9
CN(C)CCC(=O)NCC1OCCc2ccccc21 (stereo not given)	-8	-34*	1	-1	-5
CCC(C)Cn1c(/C=C/c2ccccc2)nc2ccccc21 (stereo not given)	-3	-24	4	-1	-3
Cn1c(=O)cc(OCC(=O)NCCCN2CCN(c3ccccc3F)CC2)c2ccccc21	4	-13	0	0	-8
CCc1ccc(S(=O)(=O)Nc2ccc3oc(C)c(C(=O)OCCOC)c3c2)cc1	3	-43*	22	0	1
CC(C)Oc1ccc(-c2nc3c(C#N)c[nH]n3c2NC2CCCCC2)cc1	-3	13	-1	-1	-1
COc1ccc(OC)c(-c2cc(C(=O)N3CCOCC3)no2)c1	37*	0	0	-1	-5
NC(=S)N/N=C/c1ncc(C(F)(F)F)cc1Cl	10	3	31*	11	-2
CCOc1ccccc1C(=O)N1CCc2cc(OC)c(OC)cc2C1COc1ccc(OC)cc1 (stereo not given)	-7	1	3	-1	1
CCCc1cc(=O)n2[nH]c(NCc3ccccc3OC)nc2n1	16	9	-3	-1	3
O=C(CSc1nnc(Cn2nnc3ccccc32)o1)N(Cc1ccc(F)cc1)c1ccccc1	-4	-41*	2	0	-3
Cc1ccc(NC(=O)CSc2nc(=O)n3cc(C)ccc3n2)c(C)c1	-5	-35*	3	0	-6
Clc1ccccc1Cn1nnc(-c2cccs2)n1	-1	-16	20	-1	-8
FC(F)(F)c1cc(Cl)c2nnc(-c3ccccn3)n2c1	2	-8	1	-1	2
SMILES	TRHR PAM	D1 antag	D1 agonist	TRHR agonist	D1 potentiator
CCCC(C)NC(=O)c1cccc(Oc2ccccc2)c1 (stereo not given)	6	6	33*	-2	-5
N#Cc1c(-c2ccccc2Cl)cc(C2CC2)nc1N	24	21	99*	13	7
O=C(Cc1ccc(Br)cc1)Nc1cccc(-c2cn3c(n2)SCC3)c1	-4	-41*	10	0	-13
O=C(COC(=O)C1CC1)Nc1ncc(Cl)cc1Cl	5	-4	4	1	12
COc1cc(CNC(C)c2ccccc2)cc(Cl)c1OCC(=O)Nc1ccccc1 (stereo not given)	-1	.	64*	3	-11
COc1ccc(C(=O)NCC(c2ccc(N(C)C)cc2)N2CCCC2)c(OC)c1 (stereo not given)	6	-8	-1	-1	2
Cc1c(CN(C)C(=O)c2cc(-c3ccccc3)nc3ccc(Br)cc23)cnn1C	12	4	0	-1	0
COc1ccc(-c2noc(COc3ccc(C)cc3C)n2)cc1OC	-7	3	14	1	0
Cc1ccc(CNC(=O)CS(=O)Cc2nc(-c3ccccc3Cl)oc2C)cc1 (stereo not given)	-5	-42*	4	0	1
OCCOc1ccc(CN2CCCC(N3CCN(c4ccc(F)cc4)CC3)C2)cc1 (stereo not given)	-2	-43*	0	0	-5
COc1cc(C(=O)Nc2nonc2-c2ccc(Cl)cc2)cc(OC)c1OC	2	14	30*	8	3
O=C(CCc1[nH]c2ccccc2c1Sc1ccccc1)NCCO	0	6	48*	-1	-7
COCCCNC(=O)CSc1nc2cc(S(=O)(=O)N3CCCCC3)ccc2o1	5	1	6	1	0
CCOc1ccc2c(c1)c(=O)c(S(=O)(=O)c1ccc(Cl)cc1)cn2Cc1ccccc1C	40*	-3	2	1	-2
COc1ccc(C(=O)Nc2cc(C(C)=O)c(/C=C/N(C)C)oc2=O)cc1	-5	20	41*	22	-3
COc1ccccc1NC(=O)CSc1oc(-c2ccccc2)nc1S(=O)(=O)c1ccc(C)cc1	-4	5	4	0	-1
COc1ccc(Nc2cc(C(=O)NCCCN3CCOCC3)c3ccccc3n2)cc1	1	-10	2	1	-4
CC(C)c1ccc(OCc2ccc(C(=O)O)o2)cc1	-2	4	5	0	-6
COc1ccc(-n2c(SCc3nc(-c4ccc(C)cc4)no3)nnc2-c2ccccc2)cc1	6	4	4	1	0
C=CCNC(=O)COC(=O)c1ccc(Cl)c(S(N)(=O)=O)c1	4	-37*	3	0	-15
O=C(Nc1ccc(N2CCN(C(=O)c3ccccc3F)CC2)cc1)c1ncn[nH]1	33*	3	2	0	0
COc1cccc(N2CC(C(=O)Nc3ccc(F)cc3)CC2=O)c1 (stereo not given)	7	3	10	2	-4
CCN1CCN(CCCNC(=O)c2cc3c(s2)-c2ccccc2OC3)CC1	-6	41	0	0	-13
Cc1ccc(S(=O)(=O)c2nnn3c2nc(NCc2ccc4c(c2)OCO4)c2sccc23)cc1	0	7	1	1	2
